PTHR1 ag = PTHR1 (human) receptor agonism; Q03431; HEK293 GP2 PTHR1 cells, GloSensor cAMP luminescence, 1 h; Potency, µM (doses to about 115 µM), for inactives: at the highest dose activation, most hits filed as activators; actives 0.075% (n = 410,000); AID 743266; note: nearly all actives have a fitted effect of over 55% in size
Target sequence (Q03431 whole entry, looked up): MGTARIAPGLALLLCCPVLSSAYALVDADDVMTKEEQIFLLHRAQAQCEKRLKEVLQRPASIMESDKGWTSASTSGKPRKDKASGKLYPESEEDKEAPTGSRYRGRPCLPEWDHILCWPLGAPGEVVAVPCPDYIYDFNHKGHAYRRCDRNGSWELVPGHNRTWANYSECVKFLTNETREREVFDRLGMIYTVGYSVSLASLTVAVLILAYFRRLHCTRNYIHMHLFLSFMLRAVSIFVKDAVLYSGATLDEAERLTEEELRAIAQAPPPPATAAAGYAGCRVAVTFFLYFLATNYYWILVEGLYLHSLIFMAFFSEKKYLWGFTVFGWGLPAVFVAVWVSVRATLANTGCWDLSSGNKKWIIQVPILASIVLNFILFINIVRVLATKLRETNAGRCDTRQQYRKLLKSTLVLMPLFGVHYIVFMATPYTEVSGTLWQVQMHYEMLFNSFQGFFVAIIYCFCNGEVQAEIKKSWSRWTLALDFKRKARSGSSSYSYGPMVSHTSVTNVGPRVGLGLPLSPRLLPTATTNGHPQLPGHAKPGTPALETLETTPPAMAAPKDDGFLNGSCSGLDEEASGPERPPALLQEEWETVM
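HEK-293-derived GP2 cells expressing PTHR1 and a GloSensor cAMP reporter, 3,000/well, plated overnight, given luciferin plus IBMX (each 0.5 mM as added) for 1 h at 37 °C, then compound for 1 h at 37 °C. Luminescence was read after 15 min at room temperature.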
GLP-1R inv ag = acts as inverse agonist at human GLP-1 receptor. actives 1.6% (n = 410,000). HEK293 GLP-1R CRE-luciferase, luminescence, 24 h; GLP-1R form is constitutively active. P43220. AID 624417. Potency, µM (doses to about 38.3 µM), inactives show at the highest dose activity change, negative = inhibition, hits mostly inhibitors; note: % is set by controls: 0 for no effect and ±100 for the full control effect; nearly all actives have a fitted effect of over 55% in size
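Seeding at 200 cells/uL, 12 h culture, 24 hr compound treatment, then luciferase reagent and a luminescence read; cells are HEK293 stably expressing a constitutively active GLP-1R plus cAMP-responsive luciferase.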
HEK293 tox = cytotoxicity counter-screen for GLP-1 receptor inverse agonists; HEK293 cAMP-luciferase reporter cells, luminescence, 24 h; Potency, µM (highest dose often 38.3 µM), for the others: at the highest dose activity change, negative = inhibition, usual class: inhibitors; actives 0.13% (n = 410,000);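 note: loss of luciferase light is scored as toxicity; % is set by controls: 0 for no effect and ±100 for the full control effect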
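Quantitative HTS format, 1536 wells, 200 cells/uL seeded. Compounds: 23 nL, 24 h, 37 °C. Detection: luciferase reagent, luminescence at 12 min RT; decreased signal taken as cytotoxic.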
GLP-1R agonist = GLP-1 receptor (human) agonism | P43220 | HEK293 GLP-1R CRE-luciferase, luminescence, 4-6 h; cells express a hypersensitive GLP-1R form | Potency, µM (titrated, usually from 45.6 µM), for the others: top-dose activation, actives largely listed as activators | actives 0.007% (n = 380,000); note: % of control where 0% means no effect
* marks the source's active call; other numbers are inactive results; i = inactive; ? = inconclusive; nt = no result given; [ ] = another dose, or the depositor's remark. Compounds with a hit are over-represented: about 1.7% of the library has one in this group of screens. Calls come from the whole dose curve; as a rule, active = well fitted curve in the direction sought with a large enough effect; inconclusive = small, poorly fitted or top-dose-only effect, or another doubt; inactive = no such curve, though single readings can be large; an effect the other way counts as inactive or inconclusive. Potency is the fitted concentration of half-maximal effect.

SMILES | PTHR1 ag | GLP-1R inv ag | HEK293 tox | GLP-1R agonist
CCCN(C(=O)CCc1nc(-c2ccc(C)cc2)no1)c1ccc(OCC)cc1 | i | 11µM* | 5% | nt
CNC(=O)C1(c2ccccc2)CCCCC1 | i | 40% | 12% | -8%
CCSc1nnc(-c2cnn(-c3ccccc3)c2-n2cccc2)n1C | i | -26% | -3% | -13%
COc1ccc(NC(=O)C2C(c3ccccc3)C2(Cl)Cl)cc1 (stereo not given) | -27% | 10µM* | -8% | -3%
COc1cccc(/C=N/NC(=O)c2cc(-c3ccccn3)nc3ccccc23)c1O | i | 5µM* | -3% | 14%
Cc1nc(-c2cccc(NC(=O)Nc3ccc([N+](=O)[O-])cc3)c2)no1 | -44% | 3.5µM* | ? | -8%
CCOC(=O)c1c(C)[nH]c(CCC(=O)NC(C)c2ccccc2)c1C (stereo not given) | i | 17% | 5% | nt
COc1ccc(C(=O)NOCc2ccccc2)cc1 | -9% | 3.2µM* | 2% | -7%
COc1ccc(CC2(CO)CCN(CC3=Cc4cc(Cl)ccc4OC3)CC2)cc1 | -29% | 2.8µM* | ? | 16%
CCCOc1ccc(-c2cn3ccccc3n2)cc1 | -82% | 7.1µM* | 12% | -3%
CCN(Cc1nc(-c2ccccc2)no1)C(=O)COc1cccc(OC)c1 | -15% | 1.8µM* | 14% | 14%
COc1ccc(-c2nc3ccccc3n2Cc2ccc(C)cc2)cc1 | -13% | ? | -26% | 3%
Cc1cc(C)c(NC(=O)CSc2cn(CC(=O)N3CCOCC3)c3ccccc23)c(C)c1 | 12% | -6% | 1% | nt
O=C1CC(c2cccc(O)c2)c2c(nc(SCc3ccccc3F)[nH]c2=O)N1 (stereo not given) | i | 1% | -14% | nt
CCN1CC(CN(C)Cc2nc(COc3ccccc3)no2)CC1=O (stereo not given) | i | 11% | 9% | 3%
CCOc1ccc(/C=C/C(O)=C2/C(=O)NC3(C)CC2c2ccccc2O3)cc1OC (stereo not given) | -34% | ? | 0% | 9%
Fc1ccccc1C1c2cccn2CCN1C(=S)Nc1ccc(Br)cc1 (stereo not given) | -5% | 4.5µM* | ? | -5%
Oc1c(C(c2ccccc2Cl)N2CCC(O)CC2)sc2nc(-c3ccco3)nn12 (stereo not given) | -15% | -4% | -17% | nt
CCN1CCN(c2ccc(NC(=O)c3ccc4c(c3)OCCO4)cc2C)CC1 | -19% | 6.3µM* | -5% | 7%
CCCCCCCCC[n+]1cccc2c3ccccc3ccc21 | -89%[57.5 µM] | 10µM* | ? | -13%
CCNC(=O)NCc1cccc(Cl)c1 | nt | nt | nt | 8%
CNCCC1Sc2ccccc2Oc2ccccc21 (stereo not given) | i | 10µM* | 3% | 13%
Cc1cc(NC(=O)c2cc([N+](=O)[O-])ccc2Cl)no1 | i | ? | -15% | -8%
CCCS(=O)(=O)NCCc1sc2nc(-c3ccc(Cl)cc3)nn2c1C | -47% | ? | -10% | nt
COCCNc1nc(NCc2ccccc2OC)c2sccc2n1 | -21% | ? | -2% | 4%
SMILES | PTHR1 ag | GLP-1R inv ag | HEK293 tox | GLP-1R agonist
CC(C)(C)c1cc(C(=S)N2CCCC2)cc(C(C)(C)C)c1O | i | 8.9µM* | 4% | 6%
O=C(CCCCCCCCC#CI)Oc1ccccc1 | nt | nt | nt | -1%
CCN1CCN(C(c2cccs2)C(C)NS(=O)(=O)c2ccc(Br)cc2)CC1 (stereo not given) | 2% | 11µM* | ? | -4%
Cc1cc(NC(=O)CON=C(N)CC(=O)Nc2ccccc2Cl)ccc1Br | -17% | 10µM* | -3% | 4%
O=C1CC(N(CCc2ccccc2)C(=S)Nc2ccccc2)C(=O)N1c1ccc(Br)cc1 (stereo not given) | -55% | ? | ? | -6%
CN(C(=O)CSc1nc2ccccc2n1Cc1cccc(C(F)(F)F)c1)c1ccccc1 | -16% | 10µM* | -18% | nt
O=C(CN1C(=O)C2(SCC(=O)N2c2ccccc2)c2ccccc21)NCc1ccccc1Cl (stereo not given) | i | -9% | -12% | -4%
O=C(NCc1ccccc1)c1cccc(COc2ccc3c(c2)CCC3)c1 | -7% | 4.5µM* | -5% | -2%

Screening data (PubChem)
